# Bioassay records from PubChem.
# TWEAK-Fn14 inh: blocks TWEAK-Fn14 interaction in a reporter cell assay. TWEAK-stimulated Fn14 reporter cells, luciferase luminescence, 8 h. inhibition, % at 10 µM. actives 2% (n = 360,000). AID 1159606; in the data active means inhibition above about 50%
# HIF-2a block: inhibitors of HIF-2a. 786-0 RCC cells HIF-2a reporter, luciferase luminescence, overnight. inhibition, % at 18.8 µM. actives 0.72% (n = 360,000);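 active means inhibition of the luminescence signal of 40% or more relative to plate controls, in a single-dose primary screen at 18.75 µM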
# CF NFkB block: cystic fibrosis NF-kB activation inhibition | KKLEB NF-kB-GFP reporter, PAF-induced, GFP fluorescence overnight | inhibition, % at 5 µM | actives 0.86% (n = 360,000) | AID 588850;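 active means at least 50% inhibition at 5 µM, scaled per plate between neutral and stimulator controls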;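 further: PAF is a Pseudomonas aeruginosa culture filtrate used as stimulus; plate controls were PAF-stimulated DMSO wells for no effect and unstimulated DMSO wells for full effect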
# KKLEB tox: reduces viability of KKLEB cystic fibrosis airway cells; actives 0.36% (n = 360,000); KKLEB CF airway cells viability, ATPlite luminescence, overnight; stronger effect = lower value; cells stimulated with P. aeruginosa culture filtrate; activity change (cytotoxicity), % at 5 µM;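 active means corrected activity change at or below -50% at 5 µM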
# Peg3 promoter: Peg3 promoter activity inhibition. inhibition, % at 20 µM. HeLa PEG-Prom luciferase reporter, luminescence, overnight. actives 1.7% (n = 360,000);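 active means inhibition of at least 50% at 20 µM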
# TROY signal inh: TROY signaling inhibition; actives 0.98% (n = 360,000); Q293 LMP1-TROYcd NF-kB luciferase reporter, 4 h; inhibition, % at 10 µM; AID 1347056;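 active means compounds whose plate-normalised and pattern-corrected inhibition of the luciferase reporter signal at the single screening dose is 50% or more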
# An asterisk follows results filed as active; . = no result given. Hits are enriched below; roughly 3.9% of the tested compounds scored in any of these assays.
SMILES,TWEAK-Fn14 inh,HIF-2a block,CF NFkB block,KKLEB tox,Peg3 promoter,TROY signal inh
COc1ccc(Br)cc1/C=N/NC(=O)c1ccc(COc2ccc3c(c2)CCC3)o1,-23,-26,14,-13,-5,-47
CCCc1cc(=O)oc2c(CNc3ccc(OCC)cc3)c(O)ccc12,4,13,53*,-3,36,-12
COc1cc(NC(=O)OCc2ccccc2)c2ncccc2c1,6,-14,-2,-12,1,-27
O=C(/C=C/c1ccc2c(c1)OCCCO2)c1ccc2ccccc2c1O,33,-226,8,-6,-159,61*
Cc1ccc(C(C(=O)NC(C)(C)C)N(CC2CCCO2)C(=O)c2csnn2)cc1 (centres undefined),21,2,-1,-28,13,0
Cc1ccc(Nc2nc(-c3cccs3)cs2)nc1,75*,2,-18,-23,-53,71*
CC(=O)Nc1ccc(NC(=O)c2ccc(S(=O)(=O)N(C)c3ccccc3)cc2)cc1,3,23,-14,11,15,20
Cc1ccc(NC(=O)N2CCCc3ccccc32)cc1C,26,-172,-6,0,-170,65*
CN(C)c1ccc2nc3ccc(=O)cc-3sc2c1,23,-90,52*,8,-126,-5
CCCCN(CC(=O)NCCOC)C(=O)Cn1nnc2ccccc21,-12,16,21,-1,5,-2
C(=N\Nc1nc2ccccc2s1)/c1ccc2c(c1)OCO2,36,-144,-9,-10,-220,5
CCOC(=O)C1=C(CC)OC(N)=C(C#N)C1c1ccc(NC(C)=O)cc1 (centres undefined),6,6,4,3,-2,3
CN(Cc1cccs1)C(=O)CCNS(=O)(=O)c1ccc(Br)cc1,7,10,-22,2,8,0
O=C(CCC(=O)Nc1ccc(Cl)cc1Cl)N/N=C/c1ccc([N+](=O)[O-])o1,8,-28,-14,8,57*,2
O=C(O)c1cnc(-c2ccccc2)nc1Sc1ccc(Cl)cc1Cl,-17,4,2,9,4,61*
Cn1c(=O)[nH]c2nnc(-c3ccc(Cl)c(Cl)c3)nc2c1=O,57*,-85,10,6,-52,4
Cc1c(C(=O)N2CCN(C)CC2)oc2ccc(S(=O)(=O)N3CCOCC3)cc12,-11,9,-19,-7,7,11
CN1C(C(=O)NCc2ccco2)CC2Cn3c(nc4cc(Cl)c(Cl)cc43)C21 (centres undefined),17,4,10,1,6,11
CCOC(=O)c1sc(NC(=O)CSc2n[nH]c(-c3ccccc3)n2)c(C#N)c1C,-8,-30,35,-15,14,65*
Cc1ccc2[nH]c3c(c2c1)SC(C)(C)CC3=O,10,-2,10,-14,26,9
Cc1cc(C)cc(NC(=O)NCC2CCN(Cc3cc(C)ccc3C)CC2)c1,11,22,6,-18,84*,-12
COc1ccc2cc1Oc1ccc(cc1)C[C@H]1c3c(cc(OC)c4c3Oc3c(ccc5c3[C@H](C2)N(C)CC5)O4)CCN1C,-84,21,87*,-88*,100*,1
COc1ccc2c(c1)c(C(C)=O)c(C)n2CCc1ccccc1,69*,20,33,6,20,27
Clc1ccc2c(N/N=C/c3ccc(Br)cc3)ccnc2c1,-37,33,-17,-16,105*,-3
C[C@@H](NC(=O)c1ncn2c1c(=O)[nH]c1cccnc12)c1ccccc1,13,11,-30,10,2,12
SMILES,TWEAK-Fn14 inh,HIF-2a block,CF NFkB block,KKLEB tox,Peg3 promoter,TROY signal inh
Cc1ccc2nc(CSc3nc(C)cc(C)c3C#N)[nH]c2c1,38,-223,-22,-14,-286,59*
CN(C)Cc1c(C(=O)N/N=C/c2cccs2)nnn1-c1nonc1N,27,-4,-11,2,-14,-3
CN(C)CC1CC/C(=C\c2ccc(O)cc2)C1=O (centres undefined),47,88*,47,0,98*,-18
COc1ccc(-n2c(=S)[nH]c3cc(C(=O)Nc4ccc(C)c(F)c4)ccc3c2=O)c(OC)c1,54*,29,1,2,11,30
Cc1ccc2nc(NC3=NCN(Cc4cccnc4)CN3)nc(C)c2c1,-11,24,-5,2,3,3
N/C(=N\OC(=O)c1cccc(Cl)c1)c1ccccn1,92*,-4,-39,-4,20,68*
CN(C)CCOCCOc1ccc(Cl)cc1C(C)(C)C,-26,11,11,-22,18,-34
CCC(=O)NC1=C(Nc2ccc(N)cc2)C(=O)c2ccccc2C1=O,52*,-179,-36,-6,-169,33
O=[N+]([O-])c1ccc(O)c(Nc2ncnc3ccc(Br)cc23)c1,30,-4,58*,-38,20,-14
O=P(CCCCCCCCCP(=O)(c1ccccc1)c1ccccc1)(c1ccccc1)c1ccccc1,48,14,9,-11,67*,55*
COc1ccc(CNC(=S)N/N=C/c2ccncc2)cc1,0,-2,-2,3,1,-10
COc1cc(NC(=O)COc2ccc(Cl)cc2)ccc1NC(=O)C(C)C,-7,2,-8,10,-1,1
COc1ccc(CCNc2oc(COc3ccc(Br)cc3)nc2C#N)cc1OC,25,-1,5,-4,35,59*
O=C(Nc1ccccc1Cl)c1ccc(C(=O)Nc2ccccc2Cl)cc1,-3,3,-11,-5,3,62*
COc1ccccc1C(=O)COC(=O)c1ccc(-n2cnnn2)cc1,-26,-19,-20,-4,-55,-32
Cc1ccc(COc2ccc(-c3nnco3)cc2)cc1,-8,-356,-7,6,-386,-23
CC(C)c1ccc(NC2CCCN(C(=O)c3cscn3)C2)cc1 (centres undefined),12,-45,-9,6,-26,-17
C=CCn1c(=O)c(C(=O)Nc2ccccc2O)c(O)c2ccccc21,-8,-45,-26,4,-29,-10
